# Measurements from PubChem BioAssay (Tox21).
# Inconclusive results are not listed. Values without a mark were called inactive. The call rests on the fitted dose curve; in most records, active means well fitted cell-killing curve with a large enough effect in the repeat runs; inconclusive means weak or mixed curves, or effect the other way; inactive means flat fitted curve, though single readings scatter.
# Test: qHTS assay to identify small molecule agonists of the constitutive androstane receptor (CAR) signaling pathway - cell viability counter screen (AID 1224836); further: nearly all actives have a fitted effect of over 45% in size
# Details: HepG2-CYP2B6-hCAR viability, CellTiter-Fluor, 23 h, PK11195 added to every well; series mostly up to 92.4 µM; viability change, negative = cytotoxic: at the top concentration
# Source text: U.S. Tox21 Program National Center for Advancing Translational Sciences [NCATS] NIH Chemical Genomics Center [NCGC] U.S. Environmental Protection Agency [EPA] National Institutes of Environmental Health Sciences [NIEHS] National Toxicology Program [NTP] U.S. Food and Drug Administration [FDA] Tox21 Assay Overview: The constitutive androstane receptor (CAR) is a nuclear receptor which regulates multiple drug metabolizing enzymes (DMEs) and transporters. Activating CAR will generally increase the transcription and subsequent translation of CYP2B6 and CYP3A4. These two DMEs represent about 50% of the drug metabolizing potential in the body. […] Recently, there have also been studies performed indicating CARs role in energy metabolism and cancer therapy. Therefore, inducing CARs activity could have a potential effect on diabetes and cancer. Identifying environmental toxins and compounds which modulate CAR, through the use of the Tox21 10K compound collection, will be an important step in determining the toxicity and potential therapeutic effects these factors will have on the human body. To differentiate true CAR agonists from cytotoxic substances, the assay is multiplexed with a cell viability assay.
# Tox21 Assay Protocol Summary: A double-stable (hCAR and CYP2B6-2.2kb) transfected cell line, derived from human hepatoma (HepG2) cells, was utilized for the duration of the quantitative high-throughput screens. The HepG2-CYP2B6-hCAR cells were dispensed at 2500 cells/4 uL/well in 1536-well white solid bottom plates using a Multidrop Combi. After the assay plates were incubated at 37 C/5% CO2 for 4 hrs, 23 nL of compounds at 15 concentrations (from 5-48 columns) or positive control (from 1 to 4 columns) were transferred to the assay plates using a Pintool station. One uL of PK11195 (final concentration = 0.75 uM) was added, using a Flying Reagent Dispenser, inside each well. After a 23 hr incubation period at 37 C/5% CO2, 1 uL of CellTiter-Fluor reagent was added into each well of the assay plates using a Flying Reagent Dispenser. The fluorescence intensity in the plates was then measured using a ViewLux plate reader.
# On the % scale 0 is the no-effect control and ±100 the full control effect.
row,SMILES,"viability change, negative = cytotoxic"
1,CC(Cl)COP(=O)(OCC(C)Cl)OCC(C)Cl (stereo not given),2.86%
2,C[C@H]1O[C@H](O[C@H]2[C@H](O)[C@@H](O)[C@@H](O[C@H]3[C@H](O)[C@@H](O)[C@H](O)O[C@@H]3CO)O[C@@H]2CO)[C@H](O)[C@@H](O)[C@@H]1N[C@H]1C=C(CO)[C@@H](O)[C@H](O)[C@H]1O,4.34% [at 42.5 µM]
3,COCC(=O)Nc1c(I)c(C(=O)NCC(O)CO)c(I)c(C(=O)N(C)CC(O)CO)c1I (stereo not given),0.303% [at 42.5 µM]
4,CC(C)(C)NCCO,-0.616%
5,CCCCCCCCCCCCCC(=O)OC,6.32%
6,O=[Si]=O,1.97%
7,O=C(O)c1ccccc1C(=O)Nc1ccc(S(=O)(=O)Nc2nccs2)cc1,1.75% [at 42.5 µM]
8,CCC(C)N (stereo not given),-14.5%
9,CCc1nccnc1C,-1.07%
10,Cc1ccccc1C,5.52%
11,CCCCCCCCC(=O)OCC,5.25%
12,NS(=O)(=O)c1ccc(Cl)c(S(N)(=O)=O)c1,7% [at 42.5 µM]
13,O=C(O)c1ccc(OCCN2CCCCC2)cc1,6.36% [at 42.5 µM]
14,CCN(CCO)c1cccc(C)c1,5.08%
15,O=C(O)CCNC(=O)c1ccccc1,8.48% [at 42.5 µM]
16,CCC(CO)CO,0.726%
17,CCCC(C)CC (stereo not given),1.6%
18,CC(=O)c1ccc2c(c1)CCCC2,-4.66%
19,CCCCCC1CCCC(=O)O1 (stereo not given),-0.839%
20,CCNC(=O)/C=C/c1cccc(Br)c1,5.17% [at 42.5 µM]

row,SMILES,"viability change, negative = cytotoxic"
1,NC(Cc1c[nH]c2ccccc12)C(=O)O (stereo not given),-0.575% [at 42.5 µM]
2,Cc1oc(=O)oc1CN1CCN(c2cc3c(cc2F)c(=O)c(C(=O)O)c2n3C(C)S2)CC1 (stereo not given),-0.92% [at 42.5 µM]
3,CCCCCCCCCCCCCCCC(=O)NCCO,13.4% [at 42.5 µM]
4,CCCCOC(=O)[C@@H](C)Oc1ccc(Oc2ccc(C(F)(F)F)cn2)cc1,0.993%
5,C=CCOCC(O)CCl (stereo not given),-1.12%
6,COC(=O)CCC(=O)O,0.233%
7,C=CC(C)(O)CC/C=C(\C)CC (stereo not given),-4.93%
8,CNCc1ccccc1,7.07% [at 42.5 µM]
9,CC(=O)/C=C/c1ccco1,4.36%
10,COc1cc2c3cc1Oc1cc(ccc1O)C[C@@H]1c4c(cc(OC)c(O)c4Oc4ccc(cc4)C[C@@H]3N(C)CC2)CC[N+]1(C)C,-6.06% [at 42.5 µM]
11,C[C@H](CCC(=O)NCC(=O)O)[C@H]1CC[C@H]2[C@@H]3[C@H](O)C[C@@H]4C[C@H](O)CC[C@]4(C)[C@H]3C[C@H](O)[C@]12C,3.87%
12,C=C(C)C(=O)OC1CC(C)CC(C)(C)C1 (stereo not given),-11.2%
13,O=C(/C=C/c1ccccc1)NCCO,-14.8% [at 42.5 µM]
14,NS(=O)(=O)c1ccccc1OC(F)(F)F,3.52%
15,CCC(C)(CCC(C)C)C(=O)[O-].CCC(C)(CCC(C)C)C(=O)[O-].[Zn+2] (stereo not given),11.8%
16,O=C(Oc1ccccc1C(=O)O)c1ccccc1O,0.529% [at 42.5 µM]
17,NCCc1ccn[nH]1,4.83% [at 42.5 µM]
18,C[C@H](CCC(=O)O)[C@H]1CC[C@H]2[C@@H]3[C@H](O)C[C@@H]4C[C@H](O)CC[C@]4(C)[C@H]3C[C@H](O)[C@]12C,-7.24% [at 42.5 µM]
19,C1=C\CC/C=C\CC/1,2.1%
20,CCCCCCCCCCCCC,1.9%
